Data as given in the supplement of paper PMC6555819.

How the values were obtained:
Assay in all cases: PBM binding z-score (relative to random genomic background probes); higher = stronger binding; sequences stand for … in GC…GCGATTGACAGCGTAGAATGAAGG
[1] = test system: PPARg:RXRa DBDmut IVT, anti-RXR (DBD mutation: RXRa K156A/R161A, NR concentration 270 nM, RXRa partner concentration 90 nM)
Procedure, shortened: (§1)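 Antibodies against each partner of ligand-free nuclear receptor dimers (one per run) detected binding on custom Agilent 4×180K protein-binding microarrays after 1 h incubation. The double-stranded probes had 34-nt variable regions carrying direct-repeat seeds, single-nucleotide variants, half-site ablations and random human genomic background sequences. Binding z-scores, from regression-normalized fluorescence, use the random background probes as reference.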

[2] = test system: PPARg:RXRa IVT, anti-PPARg (NR concentration 270 nM, RXRa partner concentration 90 nM)
Procedure, shortened: as §1

[3] = test system: PPARg DBDmut:RXRa IVT, anti-PPARg (DBD mutation: PPARg1 K132A/R137A, NR concentration 270 nM, RXRa partner concentration 90 nM)
Procedure, shortened: as §1

[4] = test system: PPARg DBDmut IVT, anti-PPARg (DBD mutation: PPARg1 K132A/R137A, NR concentration 270 nM)
Procedure, shortened: as §1

[5] = test system: PPARg homodimer (NR concentration 180 nM)
Procedure, shortened: as §1

[6] = test system: PXR:RXRa (NR concentration 270 nM, RXRa partner concentration 90 nM)
Procedure, shortened: as §1

[7] = test system: PXR homodimer (NR concentration 270 nM)
Procedure, shortened: as §1

[8] = test system: RARa:RXR (NR concentration 270 nM, RXRa partner concentration 90 nM)
Procedure, shortened: as §1

[9] = test system: RARa homodimer (NR concentration 270 nM)
Procedure, shortened: as §1

[10] = test system: RARb:RXRa (NR concentration 270 nM, RXRa partner concentration 90 nM)
Procedure, shortened: as §1

Sequence | PBM binding z-score [1] | PBM binding z-score [2] | PBM binding z-score [3] | PBM binding z-score [4] | PBM binding z-score [5] | PBM binding z-score [6] | PBM binding z-score [7] | PBM binding z-score [8] | PBM binding z-score [9] | PBM binding z-score [10]
TAGCCTAGTTCATGGGCCAGTATACCACGCGAAC | 0.459 | 0.731 | -0.299 | -0.226 | -0.229 | 0.408 | 0.205 | 0.216 | -0.319 | 1.37
TCGATTAGGTTACCAATGGGGCATTCAGCTTTCT | 2.52 | 1.4 | 0.217 | 0.237 | 0.366 | 0.467 | -0.59 | 0.557 | -0.505 | 1.44
AGAATGAGGGTAAGATCAGGGAAACAGAATACAT | 2.28 | 1.71 | 1.14 | 0.818 | 0.587 | 0.216 | 0.539 | 0.611 | 1.07 | 0.741
ACTAGCAGGACAAGGGTCACTCAAGATTAGTCCG | 0.93 | 3.2 | -0.0211 | -0.445 | 2.71 | 3.31 | 0.0433 | 4.23 | 0.605 | 3.47
ATATGTAGGTTAGCTGGGGTCATTCATACTAGGC | 6.88 | 6.57 | 2.9 | 2.72 | 3.41 | 6.71 | 4.4 | 6.18 | 2.13 | 3.28
AGTCAAAGTACATCTAGGTAACGTAAGATATGCT | 0.968 | 2.23 | 0.568 | 1.11 | -0.552 | -0.0859 | 0.334 | -0.223 | 0.0853 | 0.801
GCTTACGGGTCAAAGGTTATAGCGTGAATAGAAT | 4.36 | 6.22 | 1.03 | 1.18 | 2.67 | 5.96 | 0.264 | 7.96 | 0.595 | 4.33
TGAATGAGGTTATAAGATCAAGGAACGTTGCAAA | 1.04 | 1.84 | 0.592 | 0.326 | 0.811 | 0.776 | -0.0343 | 1.37 | 0.338 | 1.18
CCTCCAAGGTCAGCAGGTCAGTGAAAGCGACGTG | 2.44 | 3.16 | -0.182 | -1.13 | 2.56 | 3.13 | 0.806 | 4.32 | 0.668 | 5.41
AGGATGAGGTTATACGTAGATCAGGGAAGAAAGT | 0.241 | 0.698 | 1.41 | 0.577 | 1.34 | 1.6 | 1.47 | 1.71 | 1.01 | 1.77
GATACAGGGTCAGCTGGAGGCCAGAGTATGGAAA | 1.09 | 2.28 | -0.601 | -0.834 | 2.9 | 3.53 | -0.0691 | 5.12 | 0.139 | 4.3
GCGACTGGGGCACCAGCAGGTTACCATAACTTAA | 4.23 | 4.22 | -0.601 | -0.596 | -0.202 | 0.0556 | -0.64 | 0.555 | -0.588 | 1.05
GGAACGAGAGCAAGTTGATAGCAGAGTTTGATGG | 0.286 | -0.607 | -0.891 | -0.825 | -0.674 | -0.482 | 0.00313 | -0.584 | -0.345 | -0.427
GCTTGTAGATCAAGGTTAGGAAAGACTAAGCTAA | 1.45 | 0.637 | -0.619 | 0.0428 | -0.189 | -0.276 | -0.422 | -0.0199 | -0.3 | 0.336
CCGACTGGGGCAAGGTTACCATGACGCACAGCCA | 2.69 | 3.49 | -0.7 | -0.368 | 0.811 | 0.221 | -0.439 | 0.851 | -0.183 | 1.62
ACTAGCAGGCCAAGTGTCACTCAAGATTAGTCCG | 1.36 | 1.14 | -0.753 | -0.466 | -0.0608 | -0.239 | -0.525 | 0.0332 | -0.483 | 0.887

Sequence | PBM binding z-score [1] | PBM binding z-score [2] | PBM binding z-score [3] | PBM binding z-score [4] | PBM binding z-score [5] | PBM binding z-score [6] | PBM binding z-score [7] | PBM binding z-score [8] | PBM binding z-score [9] | PBM binding z-score [10]
GCATATAGGTAATACAAGATGAAAGTCCGATTGT | 4.04 | 2.21 | 1.01 | 1.1 | 0.319 | 0.0663 | 0.0386 | 0.202 | 0.786 | -0.216
ATCTCTCGGTAAAAGTTCAGTGAATCCCGAGGAT | -0.48 | 1.24 | 1.23 | 1.28 | 1.06 | 1.92 | 1.71 | 0.639 | 0.811 | 2.4
GCTATTAGTTGAAAGGGCAAACGAATGATTCTCG | 0.582 | 1.18 | 0.0539 | 0.507 | 1.19 | 0.938 | 0.57 | 1.52 | 1.28 | 2.04
CAAACTAGGTCACGAAAGCTCAAAGTCGAATGAC | 8.36 | 8.78 | 1.59 | 1.7 | 2.09 | 2.01 | -0.0695 | 2.59 | 0.726 | 4.42
CCTACTGGGCCAAAAAGGTCATTGACGCCGATAA | 3.85 | 3.99 | -0.855 | -0.422 | 2.91 | 4.65 | 2.1 | 5.01 | 1.28 | 3.72
ACTAGTTGGTCAGCTGATGTCACACACAATTCGG | 1.1 | 0.986 | 0.46 | 0.51 | 0.558 | 0.361 | -0.542 | 0.497 | 0.341 | 0.995
CCTGCTGGGCCATCAGGTCATTGATATCAACGTT | 1.27 | 1.52 | -0.402 | -0.46 | 0.175 | 1.55 | 0.128 | 1.83 | -0.97 | 2.02
ATCTCTAGGTAACAAGTACAGTGAAAGAGAGGAC | 2.78 | 2.91 | 1.63 | 0.83 | 0.76 | 0.221 | 0.657 | 0.485 | 1.28 | 0.624
CCTGCTGGGCCAAAAAGGTCATTGATGCCGATAA | 0.633 | 1.32 | -0.602 | -0.914 | 3.24 | 4.99 | 3.34 | 5.41 | 0.138 | 3.89
ATCTCGAGGTAAGACTCAGTTCAGTGAAGAACGC | -0.399 | 0.378 | 0.239 | 0.502 | 0.135 | 1.38 | 0.899 | 0.133 | -0.44 | 0.228
CCGAGTAGGTTATGGAGCATTCAGGCAACGGTGA | 3.11 | 2.34 | -1.14 | -0.703 | 0.952 | -0.208 | 0.0693 | 0.144 | 0.512 | 0.499
CCTACTGGGCCATTCAGCGGTCATTGATCATATG | 4.3 | 3.25 | 0.0512 | -0.76 | 0.303 | -0.111 | -0.0854 | 0.0105 | 0.0285 | 1.2
ACTATTAGTTGAGACGAGTGCAACCGATAGGTTG | 0.000618 | 0.0242 | 0.728 | 0.584 | 0.204 | 1.96 | 0.737 | 0.0877 | -0.0239 | 0.0996
ATCGAAAGGTCGTGAGGTTAGTATACAGAAAGGC | 0.453 | 2.21 | 1.19 | 1.52 | 2.32 | 3.74 | 0.823 | 4.8 | 1.16 | 3.99
CGTCCAAGGTCAGCAGGTAAGTGAAAGCGACGTG | 2.46 | 2.83 | 0.325 | -0.0804 | 2.47 | 2.54 | -0.0164 | 3.47 | 1.22 | 5
CCTTACGGGTCACTCCAGGTTATAGCATCGGAGT | 2.98 | 3.86 | -0.0737 | -0.285 | 1.64 | 4.79 | 0.216 | 3.49 | 0.27 | 3.6
